Test [1] in a line: A CellTox Green Cytotoxicity Assay to monitor cytotoxicity in HepG2 cells - 0 hour (AID 1224882). Further: nearly all actives have a fitted effect of over 35% in size. The method, boiled down: (§1)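 Using 1536-well format, dye-containing HepG2 suspension was seeded, allowed 5 h at 37 C/5% CO2, dosed by pintool with compounds, positive and negative controls, and imaged for fluorescence across 40 h.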
A short description of test [2]: A CellTox Green Cytotoxicity Assay to monitor cytotoxicity in HepG2 cells - 32 hour (AID 1224883). Further: nearly all actives have a fitted effect of over 50% in size. Further: potency means the concentration at half of the fitted maximal effect. The method, boiled down:
as §1

Test [3] is described as follows: A CellTox Green Cytotoxicity Assay to monitor cytotoxicity in HEK293 cells - 8 hour (AID 1224884). Further: nearly all actives have a fitted effect of over 35% in size. The method, boiled down:
(§2)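 Fluorescence intensity, read at 0, 8, 16, 24, 32 and 40 h of compound treatment, reflected dye binding to DNA of dead HEK293 cells; compounds (23 nL, DMSO) were added 5 h after plating cells with reagent.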

A short description of test [4]: qHTS RealTime-Glo MT Cell Viability Assay in HepG2 cells - 16 hour (AID 1224885). Further: nearly all actives have a fitted effect of over 50% in size. The method, boiled down: (§3)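 qHTS, HepG2, 600 cells/well, RealTime-Glo (NanoLuc + prosubstrate) added with cells; 5 h preincubation; DMSO compound addition; 37 C; luminescence at 0/8/16/24/32/40 h.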
(In general: qHTS replaces the single test concentration by a dilution series.)

A short description of test [5]: qHTS RealTime-Glo MT Cell Viability Assay in HEK293 cells - 24 hour (AID 1224886). Further: nearly all actives have a fitted effect of over 50% in size. Further: potency means the concentration at half of the fitted maximal effect. On activity change, negative = cytotoxicity: top concentration of the series differs between compounds. The method, boiled down: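 Assay medium contained NanoLuc luciferase plus cell-permeant prosubstrate, added with HEK293 cells at 600 cells/well. After 5 h at 37 C/5% CO2 compounds were added; plates stayed at 37 C for 40 h with serial luminescence reads.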
Test [6] can be described thus: qHTS RealTime-Glo MT Cell Viability Assay in HEK293 cells - 8 hour (AID 1224887). Further: nearly all actives have a fitted effect of over 50% in size. Further: potency means the concentration at half of the fitted maximal effect. On activity change, negative = cytotoxicity: top concentration of the series differs between compounds. An outline of the steps: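 Viable HEK293 cells reduce a cell-permeant prosubstrate; the product diffuses out and is consumed by NanoLuc in the medium to give light. Compounds went in after a 5 h incubation and plates were read over the treatment course.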
Test [7] in a line: qHTS RealTime-Glo MT Cell Viability Assay in HepG2 cells - 0 hour (AID 1224889). Further: nearly all actives have a fitted effect of over 50% in size. The method, boiled down:
as §3

The nature of test [8]: A CellTox Green Cytotoxicity Assay to monitor cytotoxicity in HepG2 cells - 8 hour (AID 1224890). Further: nearly all actives have a fitted effect of over 45% in size. The method, boiled down:
as §1

A short description of test [9]: qHTS assay to identify small molecule antagonists of the estrogen receptor alpha (ER-alpha) signaling pathway using the BG1 cell line in the presence of 0.1 nM 17-beta-estradiol - cell viability counter screen (AID 1259241). Further: nearly all actives have a fitted effect of over 40% in size. An outline of the steps:
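CellTiter-Fluor read (30 min, 37C) on ER-alpha/ERE-luc VM7Luc4E2 cells; 22 hr compound treatment; agonist 0.1 nM E2 final; same-well multiplex.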

A short description of test [10]: A CellTox Green Cytotoxicity Assay to monitor cytotoxicity in HEK293 cells - 16 hour (AID 1224888). Further: nearly all actives have a fitted effect of over 35% in size. An outline of the steps:
as §2

Structures are written as SMILES. Values without a mark were called inactive. Records with an inconclusive call do not appear. Active and inactive are the calls of the source. The call rests on the fitted dose curve; in most records, active means well fitted curve in the direction sought with a large enough effect in the repeat runs; inconclusive means weak or mixed curves; inactive means no such curve, though single readings can be large; an effect the other way counts as inactive or inconclusive.
On the % scale 0 is the no-effect control and ±100 the full control effect.

For `COc1cc(N)c(Cl)cc1C(=O)NC1CCN(Cc2ccccc2)CC1`, the Potency entry in test [1], in [2], in test [3], in [7], in test [8] and in test [9] was “inactive” in each case. Besides, the compound was called inactive in test [4]. For the same compound, the Potency in test [5] is 19 µM (active); in [6] it was 21.3 µM (active).

Consider `O=S(=O)(O)C(F)(F)F`, for which the Potency entry in [1], in test [2], in test [3], in [5], in test [10] and in test [7] was “inactive” in each case. Besides, the Potency result in test [8] and in test [9] was “inactive” in each case. The compound was called inactive in test [4].

In the case of `Cc1ccccc1C(=O)Nc1ccc(C(=O)N2CCCC(O)c3cc(Cl)ccc32)c(C)c1` (stereo unspecified), the Potency result in test [1], in [2], in test [3], in test [10], in test [7] and in test [8] was “inactive” each time. Further, the Potency result in test [9] was “inactive”. Also, in test [4], the outcome was inactive.

As for `CC(=O)Oc1cc(C(C)C)c(OCCN(C)C)cc1C`, the Potency result in test [1], in test [2], in test [3], in test [7] and in [8] was “inactive” in each case. For the same compound, in test [4], the result was inactive.

Regarding `CCCOCCC`, the Potency entry in test [1], in [2], in test [3], in test [5], in [6] and in test [7] was “inactive” in each case. The Potency entry in test [8] and in [9] was “inactive” throughout. Further, the result in [4] was inactive.

Take `COc1ccc(Nc2ccc(OC)cc2)cc1`: the Potency entry in test [1], in test [2], in [3], in [10] and in [7] was “inactive” throughout. The result in test [4] was inactive. Also, in test [6], the Potency is 14.1 µM (active).

In the case of `Cc1nc(N)nc(N)c1-c1ccc(Cl)c(Cl)c1`, the Potency result in test [1], in test [2], in test [3], in test [10], in [7] and in test [8] was “inactive” each time. Besides, the compound was classed as inactive in test [4].

Turning to `O=C1CCCCCCCCCCC(=O)OCCO1`, the Potency entry in [1], in [3], in test [5], in test [10], in test [7] and in test [9] was “inactive” throughout. The Potency in [2] is 24.5 µM (active). The compound was called inactive in test [4].

As for `Cc1ccc(C)c(N)c1`, the Potency result in test [1], in [2], in test [3], in test [5], in test [6] and in test [7] was “inactive” throughout. Further, the Potency entry in test [8] and in test [9] was “inactive” in each case. The compound was called inactive in test [4].

Regarding `COc1nc(C)nc(NC(=O)NS(=O)(=O)c2ccccc2OCCCl)n1`, the Potency result in test [1], in test [2], in test [3], in test [5], in test [6] and in test [7] was “inactive” each time. Also, the Potency result in test [8] and in [9] was “inactive” in each case. In addition, in [4], the call was inactive.

Consider `CC1(C)C(=O)N(Cl)C(=O)N1Br`, for which the Potency result in [1], in [2], in test [3], in test [5], in test [6] and in [7] was “inactive” each time. Further, the Potency result in [8] and in [9] was “inactive” each time. Further, the call in test [4] was inactive.

Regarding `O=C(CC(=O)C(F)(F)F)c1ccccc1`, the Potency entry in [1], in test [2], in test [5], in test [6], in [10] and in test [7] was “inactive” in each case. The Potency entry in [8] and in test [9] was “inactive” in each case. Also, the compound was called inactive in test [4].

`CCCCCCCCCC#N`: the Potency result in [1], in test [2], in [5], in test [6], in [10] and in [7] was “inactive” each time. In addition, the Potency entry in test [8] and in [9] was “inactive” throughout. For the same compound, the compound was classed as inactive in [4].

Turning to `O=[N+]([O-])c1nccn1CO[C@@H](CO)[C@H](O)CO`, the Potency result in test [1], in [2], in [5], in test [6], in test [10] and in test [7] was “inactive” throughout. In addition, the Potency entry in [8] and in test [9] was “inactive” in each case. Besides, the compound was called inactive in test [4].

As for `COc1ccccc1OCC(O)COC(N)=O` (stereo unspecified), the Potency entry in test [1], in test [2], in test [5], in test [6], in test [10] and in test [7] was “inactive” in each case. Also, the Potency entry in test [8] is “inactive”. Moreover, in test [4], the outcome was inactive.

With `CCCCN1C[C@H](O)[C@@H](O)[C@H](O)[C@H]1CO`, the Potency result in [1], in test [2], in test [5], in test [6], in test [10] and in test [7] was “inactive” each time. Besides, the Potency result in test [8] and in [9] was “inactive” in each case. The compound was called inactive in test [4].

Regarding `FC(F)(F)C(Cl)(Cl)Cl`, the Potency result in [1], in [2], in test [5], in test [6], in test [10] and in [7] was “inactive” throughout. Besides, the Potency result in [8] and in [9] was “inactive” throughout. Also, the call in test [4] was inactive.

`O=C(O)CN(CCN(CC(=O)O)CC(=O)O)CCN(CC(=O)O)CC(=O)O`: the cytotoxicity in test [1] is 20.5% [at 15.8 µM]. Further, the cytotoxicity increase is 22% [at 15.8 µM] in test [2], 18.1% [at 15.8 µM] in test [3] and 26.9% [at 15.8 µM] in test [8]. The activity change, negative = cytotoxic in test [4] was -0.409% [at 15.8 µM]. The values for the activity change, negative = cytotoxicity in test [7] and in test [9] were -4.51% [at 15.8 µM] and -1.86% [at 19 µM], respectively.

For `CCCCNC(=S)NCCCC`, the Potency result in test [1], in test [2], in [5], in test [6], in test [10] and in [7] was “inactive” in each case. For the same compound, the Potency entry in test [8] and in test [9] was “inactive” throughout. For the same compound, in [4], the call was inactive.

Take `N#Cc1ccc(C(c2ccc(C#N)cc2)n2cncn2)cc1`: the Potency entry in test [1], in test [2], in test [5], in test [6], in test [10] and in test [7] was “inactive” in each case. Further, the Potency result in [8] and in [9] was “inactive” in each case. Moreover, in test [4], the call was inactive.

Take `Cc1c[nH]c(=S)[nH]c1=O`: the Potency result in test [1], in [2], in test [5], in [6], in test [7] and in test [8] was “inactive” each time. Moreover, in [9], the Potency result is “inactive”. Also, in test [4], the outcome was inactive.

Take `CC(CNC1CCCCC1)OC(=O)c1ccccc1` (stereo unspecified): the Potency entry in test [1], in [2], in [5], in test [6], in test [10] and in [7] was “inactive” each time. The Potency result in test [8] and in [9] was “inactive” in each case. Moreover, the result in test [4] was inactive.

Turning to `Cc1ccc([N+](=O)[O-])c(N)c1`, the Potency result in [1], in test [2], in test [5], in test [6], in test [10] and in [7] was “inactive” in each case. In addition, the Potency entry in test [8] is “inactive”. Besides, the compound was classed as inactive in test [4].

Regarding `CCCCCCn1c(=O)c2c(ncn2C)n(C)c1=O`, the Potency entry in test [1], in test [2], in [3], in [5], in test [6] and in test [10] was “inactive” in each case. The Potency entry in [7] and in [8] was “inactive” each time.

The record behind these values is PubChem BioAssay (Tox21).
